# Measurements reported in publication PMC7862700, “An all-to-all approach to the identification of sequence-specific readers for epigenetic DNA modifications on cytosine”.
# Tests used:
# Test in all cases: DAPPL (digital affinity profiling via proximity ligation, sequencing); 10 mM Tris-HCl pH 7.5, 50 mM NaCl, 1 mM DTT, 4% glycerol, room temperature, 30 min; GST-TFs on glutathione beads, 16-mer random dsDNA library, 0.1% formaldehyde crosslink after washing; high values mean tight binding
# FLI1 = biological target: T1, FLI1 (Homo sapiens, UniProt Q01543 1-452); conditions: protein: recombinant; tags: N-terminal GST; dsDNA, one strand shown
# T1 sequence: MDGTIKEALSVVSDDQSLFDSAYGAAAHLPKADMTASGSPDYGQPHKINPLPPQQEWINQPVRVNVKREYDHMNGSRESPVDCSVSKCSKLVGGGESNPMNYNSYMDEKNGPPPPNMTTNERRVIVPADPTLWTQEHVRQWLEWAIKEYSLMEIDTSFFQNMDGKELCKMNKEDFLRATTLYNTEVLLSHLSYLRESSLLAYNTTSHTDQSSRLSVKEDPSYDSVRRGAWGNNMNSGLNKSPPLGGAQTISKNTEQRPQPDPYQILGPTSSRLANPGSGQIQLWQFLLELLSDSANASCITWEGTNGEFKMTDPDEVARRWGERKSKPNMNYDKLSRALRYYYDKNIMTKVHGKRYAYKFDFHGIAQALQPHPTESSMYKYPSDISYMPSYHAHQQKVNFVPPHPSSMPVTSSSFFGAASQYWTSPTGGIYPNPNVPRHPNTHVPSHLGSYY
# Summary of the method: (§1)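 Binding signal is defined as a hexamer's read frequency for one factor over its frequency for the tag-only sample. To obtain reads, GST-fused human transcription factors were expressed in yeast, captured on glutathione beads, barcoded with DNA and pooled with that sample. Pools met 200 nmole of a 16-mer random double-stranded DNA library in Tris/NaCl/DTT/glycerol buffer for 30 min at room temperature before washing, 0.1% formaldehyde crosslinking, proximity ligation (BsaI/T4 ligase, 1 h, 37 °C), PCR and Illumina NextSeq500 sequencing.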
# ELK1 = biological target: T2, ELK1 (Homo sapiens, UniProt P19419 1-428); conditions: protein: recombinant; tags: N-terminal GST; dsDNA, one strand shown
# T2 sequence: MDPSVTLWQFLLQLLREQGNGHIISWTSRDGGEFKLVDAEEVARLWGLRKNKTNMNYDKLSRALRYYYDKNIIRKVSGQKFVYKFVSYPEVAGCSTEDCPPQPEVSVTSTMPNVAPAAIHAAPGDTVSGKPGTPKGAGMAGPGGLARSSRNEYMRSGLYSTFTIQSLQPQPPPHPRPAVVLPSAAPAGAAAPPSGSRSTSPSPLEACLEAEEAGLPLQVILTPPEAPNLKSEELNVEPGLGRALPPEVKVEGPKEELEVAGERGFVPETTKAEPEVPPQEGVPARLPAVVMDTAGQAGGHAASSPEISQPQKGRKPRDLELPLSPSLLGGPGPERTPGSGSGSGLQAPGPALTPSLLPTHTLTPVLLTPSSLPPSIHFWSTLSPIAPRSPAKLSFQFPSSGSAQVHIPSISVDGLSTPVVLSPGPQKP
# Summary of the method: as §1
# GABPA = biological target: T3, GABPA (Homo sapiens, UniProt Q06546 1-454); conditions: protein: recombinant; tags: N-terminal GST; dsDNA, one strand shown
# T3 sequence: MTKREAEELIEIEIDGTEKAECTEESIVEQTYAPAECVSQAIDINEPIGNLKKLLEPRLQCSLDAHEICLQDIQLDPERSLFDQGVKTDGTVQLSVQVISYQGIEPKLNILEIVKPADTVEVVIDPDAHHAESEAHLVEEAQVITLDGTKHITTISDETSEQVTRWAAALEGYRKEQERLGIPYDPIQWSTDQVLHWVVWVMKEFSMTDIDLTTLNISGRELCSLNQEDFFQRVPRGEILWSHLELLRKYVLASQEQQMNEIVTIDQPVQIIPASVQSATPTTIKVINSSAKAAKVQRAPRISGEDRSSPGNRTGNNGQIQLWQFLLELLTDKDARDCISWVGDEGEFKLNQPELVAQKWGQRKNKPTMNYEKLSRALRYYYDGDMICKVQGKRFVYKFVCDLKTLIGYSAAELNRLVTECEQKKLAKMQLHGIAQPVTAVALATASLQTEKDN
# Summary of the method: as §1
# ERG = biological target: T4, ERG (Homo sapiens, UniProt P11308 1-479); conditions: protein: recombinant; tags: N-terminal GST; dsDNA, one strand shown
# T4 sequence: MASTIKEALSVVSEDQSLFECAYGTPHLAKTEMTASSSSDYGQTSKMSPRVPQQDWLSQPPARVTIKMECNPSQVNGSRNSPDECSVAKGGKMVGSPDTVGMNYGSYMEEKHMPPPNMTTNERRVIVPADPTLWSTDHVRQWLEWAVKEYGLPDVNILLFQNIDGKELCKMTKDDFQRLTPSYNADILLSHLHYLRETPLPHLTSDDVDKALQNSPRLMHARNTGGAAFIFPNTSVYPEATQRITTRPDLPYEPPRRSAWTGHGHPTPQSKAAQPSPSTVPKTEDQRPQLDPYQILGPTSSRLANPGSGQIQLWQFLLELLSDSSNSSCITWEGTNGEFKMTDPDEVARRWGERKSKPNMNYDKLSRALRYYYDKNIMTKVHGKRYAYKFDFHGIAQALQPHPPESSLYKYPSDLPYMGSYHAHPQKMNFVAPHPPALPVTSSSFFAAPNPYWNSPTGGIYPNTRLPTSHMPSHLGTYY
# Summary of the method: as §1
# ELF1 = ELF1 (Homo sapiens, UniProt P32519 1-619); conditions: protein: recombinant; tags: N-terminal GST; dsDNA, one strand shown
# Summary of the method: as §1
# EHF = biological target: T5, EHF (Homo sapiens, UniProt Q9NZC4 1-300); conditions: protein: recombinant; tags: N-terminal GST; dsDNA, one strand shown
# T5 sequence: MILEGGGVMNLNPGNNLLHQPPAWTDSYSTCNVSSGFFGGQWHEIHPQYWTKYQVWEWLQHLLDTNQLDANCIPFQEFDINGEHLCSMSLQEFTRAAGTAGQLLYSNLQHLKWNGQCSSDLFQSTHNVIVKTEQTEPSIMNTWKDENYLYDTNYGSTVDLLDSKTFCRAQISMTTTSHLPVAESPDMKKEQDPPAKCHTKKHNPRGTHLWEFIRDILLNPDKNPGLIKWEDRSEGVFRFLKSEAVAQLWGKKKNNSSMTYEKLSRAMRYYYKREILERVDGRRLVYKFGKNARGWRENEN
# Summary of the method: as §1
# SPIB = SPIB (Homo sapiens, UniProt Q01892 1-262); conditions: protein: recombinant; tags: N-terminal GST; dsDNA, one strand shown
# Summary of the method: as §1
# ELK3 = biological target: T6, ELK3 (Homo sapiens, UniProt P41970 1-407); conditions: protein: recombinant; tags: N-terminal GST; dsDNA, one strand shown
# T6 sequence: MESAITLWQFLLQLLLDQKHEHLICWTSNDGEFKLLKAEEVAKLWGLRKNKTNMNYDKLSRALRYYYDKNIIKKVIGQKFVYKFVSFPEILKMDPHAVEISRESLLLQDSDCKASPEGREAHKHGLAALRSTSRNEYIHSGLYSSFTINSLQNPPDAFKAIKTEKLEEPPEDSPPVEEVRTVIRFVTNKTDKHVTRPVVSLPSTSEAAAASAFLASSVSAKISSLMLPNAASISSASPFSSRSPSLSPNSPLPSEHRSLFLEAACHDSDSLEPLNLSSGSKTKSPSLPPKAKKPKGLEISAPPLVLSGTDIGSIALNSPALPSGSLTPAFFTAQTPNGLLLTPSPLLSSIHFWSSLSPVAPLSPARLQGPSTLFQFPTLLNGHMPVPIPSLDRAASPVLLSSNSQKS
# Summary of the method: as §1
# FEV = biological target: T7, FEV (Homo sapiens, UniProt Q99581 1-238); conditions: protein: recombinant; tags: N-terminal GST; dsDNA, one strand shown
# T7 sequence: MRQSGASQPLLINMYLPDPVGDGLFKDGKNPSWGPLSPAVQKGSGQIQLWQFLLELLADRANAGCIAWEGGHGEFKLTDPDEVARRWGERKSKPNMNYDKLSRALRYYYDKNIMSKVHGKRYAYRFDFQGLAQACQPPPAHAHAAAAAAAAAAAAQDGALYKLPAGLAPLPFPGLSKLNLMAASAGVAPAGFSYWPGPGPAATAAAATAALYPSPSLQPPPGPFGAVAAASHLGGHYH
# Summary of the method: as §1
# ETV5 = ETV5 (Homo sapiens, UniProt P41161 1-510); conditions: protein: recombinant; tags: N-terminal GST; dsDNA, one strand shown
# Summary of the method: as §1
# HSF1 = HSF1 (Homo sapiens, UniProt Q00613 1-529); conditions: protein: recombinant; tags: N-terminal GST; chain copies: 3; dsDNA, one strand shown
# Summary of the method: as §1
# SPIC = biological target: T8, SPIC (Homo sapiens, UniProt Q8N5J4 1-248); conditions: protein: recombinant; tags: N-terminal GST; dsDNA, one strand shown
# T8 sequence: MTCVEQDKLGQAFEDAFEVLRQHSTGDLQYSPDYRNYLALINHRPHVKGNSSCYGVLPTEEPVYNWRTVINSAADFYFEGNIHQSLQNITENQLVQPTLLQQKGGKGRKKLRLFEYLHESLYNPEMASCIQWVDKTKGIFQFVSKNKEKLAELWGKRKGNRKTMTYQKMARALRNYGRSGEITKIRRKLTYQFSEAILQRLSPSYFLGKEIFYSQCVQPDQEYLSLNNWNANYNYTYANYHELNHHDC
# Summary of the method: as §1
# ELF4 = ELF4 (Homo sapiens, UniProt Q99607 1-663); conditions: protein: recombinant; tags: N-terminal GST; dsDNA, one strand shown
# Summary of the method: as §1
# ELK4 = biological target: T9, ELK4 (Homo sapiens, UniProt P28324-2 1-405); conditions: protein: recombinant; tags: N-terminal GST; dsDNA, one strand shown
# T9 sequence: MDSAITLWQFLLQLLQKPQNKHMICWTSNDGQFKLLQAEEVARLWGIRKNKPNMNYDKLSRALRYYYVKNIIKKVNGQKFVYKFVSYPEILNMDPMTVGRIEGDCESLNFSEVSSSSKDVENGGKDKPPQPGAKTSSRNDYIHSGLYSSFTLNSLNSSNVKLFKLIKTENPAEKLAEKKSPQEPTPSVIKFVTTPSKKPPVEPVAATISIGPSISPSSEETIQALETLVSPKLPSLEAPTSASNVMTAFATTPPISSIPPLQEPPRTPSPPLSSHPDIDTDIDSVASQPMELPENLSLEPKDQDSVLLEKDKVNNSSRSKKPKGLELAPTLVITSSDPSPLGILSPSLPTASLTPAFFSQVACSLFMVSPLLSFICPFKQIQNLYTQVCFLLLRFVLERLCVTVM
# Summary of the method: as §1
# ETV2 = biological target: T10, ETV2 (Homo sapiens, UniProt O00321 1-342); conditions: protein: recombinant; tags: N-terminal GST; dsDNA, one strand shown
# T10 sequence: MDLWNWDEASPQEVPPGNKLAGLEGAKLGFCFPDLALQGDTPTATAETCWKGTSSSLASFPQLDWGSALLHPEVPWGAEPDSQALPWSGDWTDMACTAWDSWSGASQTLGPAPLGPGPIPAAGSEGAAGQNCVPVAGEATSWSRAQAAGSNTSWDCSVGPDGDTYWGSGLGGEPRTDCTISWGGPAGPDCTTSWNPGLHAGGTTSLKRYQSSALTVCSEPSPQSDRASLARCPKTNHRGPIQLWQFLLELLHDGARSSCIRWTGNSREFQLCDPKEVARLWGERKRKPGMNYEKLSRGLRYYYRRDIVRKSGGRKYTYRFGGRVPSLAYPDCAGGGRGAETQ
# Summary of the method: as §1
# ELF3 = biological target: T11, ELF3 (Homo sapiens, UniProt P78545 1-371); conditions: protein: recombinant; tags: N-terminal GST; dsDNA, one strand shown
# T11 sequence: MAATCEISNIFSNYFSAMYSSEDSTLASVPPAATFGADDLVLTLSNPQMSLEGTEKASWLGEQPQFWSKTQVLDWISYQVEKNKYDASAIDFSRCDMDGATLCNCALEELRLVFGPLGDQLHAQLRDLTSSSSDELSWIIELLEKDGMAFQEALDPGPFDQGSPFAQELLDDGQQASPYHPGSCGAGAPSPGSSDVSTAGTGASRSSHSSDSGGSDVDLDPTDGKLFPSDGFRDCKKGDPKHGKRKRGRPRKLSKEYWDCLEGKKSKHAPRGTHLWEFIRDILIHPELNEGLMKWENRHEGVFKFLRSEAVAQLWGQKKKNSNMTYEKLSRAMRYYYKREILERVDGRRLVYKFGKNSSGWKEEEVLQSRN
# Summary of the method: as §1
# ETV1 = ETV1 (Homo sapiens, UniProt P50549 1-477); conditions: protein: recombinant; tags: N-terminal GST; dsDNA, one strand shown
# Summary of the method: as §1
# Sequence of ETV1 (P50549 whole entry): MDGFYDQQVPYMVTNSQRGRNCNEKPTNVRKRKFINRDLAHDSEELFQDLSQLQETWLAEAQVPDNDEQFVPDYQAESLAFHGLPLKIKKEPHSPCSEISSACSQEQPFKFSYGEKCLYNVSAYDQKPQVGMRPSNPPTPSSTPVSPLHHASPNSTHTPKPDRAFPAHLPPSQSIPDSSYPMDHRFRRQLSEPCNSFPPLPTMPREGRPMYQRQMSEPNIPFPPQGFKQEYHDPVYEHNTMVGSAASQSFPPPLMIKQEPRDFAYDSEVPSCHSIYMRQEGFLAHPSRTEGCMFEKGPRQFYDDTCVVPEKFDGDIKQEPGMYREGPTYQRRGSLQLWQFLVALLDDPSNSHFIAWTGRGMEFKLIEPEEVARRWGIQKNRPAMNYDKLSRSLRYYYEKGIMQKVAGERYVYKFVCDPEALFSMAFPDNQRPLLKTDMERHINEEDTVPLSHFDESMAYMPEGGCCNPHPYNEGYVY
# Sequence of ELF1 (P32519 whole entry): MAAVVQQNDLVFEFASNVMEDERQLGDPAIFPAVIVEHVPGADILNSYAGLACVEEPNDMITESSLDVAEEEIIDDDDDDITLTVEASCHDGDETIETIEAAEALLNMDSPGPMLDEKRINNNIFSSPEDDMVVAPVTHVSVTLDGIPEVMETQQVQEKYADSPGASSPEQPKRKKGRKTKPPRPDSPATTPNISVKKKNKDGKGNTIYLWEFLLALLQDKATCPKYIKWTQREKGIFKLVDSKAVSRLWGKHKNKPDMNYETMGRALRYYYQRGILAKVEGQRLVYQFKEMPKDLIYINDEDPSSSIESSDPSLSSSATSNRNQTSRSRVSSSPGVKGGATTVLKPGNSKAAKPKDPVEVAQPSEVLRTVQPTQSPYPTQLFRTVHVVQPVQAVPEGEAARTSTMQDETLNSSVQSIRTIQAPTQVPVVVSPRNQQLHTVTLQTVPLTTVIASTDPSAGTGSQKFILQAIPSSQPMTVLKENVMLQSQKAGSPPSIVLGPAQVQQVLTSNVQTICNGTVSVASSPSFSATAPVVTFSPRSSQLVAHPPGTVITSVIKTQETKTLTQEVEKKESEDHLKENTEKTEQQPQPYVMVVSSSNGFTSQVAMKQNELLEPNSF
# Sequence of ELF4 (Q99607 whole entry): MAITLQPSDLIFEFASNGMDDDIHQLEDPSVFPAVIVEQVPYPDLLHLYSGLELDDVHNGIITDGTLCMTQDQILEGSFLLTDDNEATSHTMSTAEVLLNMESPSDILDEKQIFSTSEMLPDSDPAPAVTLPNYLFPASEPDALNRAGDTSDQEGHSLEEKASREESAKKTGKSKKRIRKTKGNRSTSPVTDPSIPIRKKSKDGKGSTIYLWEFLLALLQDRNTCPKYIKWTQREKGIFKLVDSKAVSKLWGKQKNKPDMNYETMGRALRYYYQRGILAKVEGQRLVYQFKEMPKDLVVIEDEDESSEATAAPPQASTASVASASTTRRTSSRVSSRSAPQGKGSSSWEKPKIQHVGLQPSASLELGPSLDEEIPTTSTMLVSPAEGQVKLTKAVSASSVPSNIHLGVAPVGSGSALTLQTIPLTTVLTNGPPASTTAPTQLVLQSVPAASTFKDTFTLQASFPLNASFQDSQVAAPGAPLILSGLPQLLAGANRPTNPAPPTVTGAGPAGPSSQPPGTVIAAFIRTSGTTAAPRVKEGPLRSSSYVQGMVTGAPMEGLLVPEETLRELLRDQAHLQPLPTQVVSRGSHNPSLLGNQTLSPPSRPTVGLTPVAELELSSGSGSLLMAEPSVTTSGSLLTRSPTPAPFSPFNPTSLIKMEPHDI
# Sequence of SPIB (Q01892 whole entry): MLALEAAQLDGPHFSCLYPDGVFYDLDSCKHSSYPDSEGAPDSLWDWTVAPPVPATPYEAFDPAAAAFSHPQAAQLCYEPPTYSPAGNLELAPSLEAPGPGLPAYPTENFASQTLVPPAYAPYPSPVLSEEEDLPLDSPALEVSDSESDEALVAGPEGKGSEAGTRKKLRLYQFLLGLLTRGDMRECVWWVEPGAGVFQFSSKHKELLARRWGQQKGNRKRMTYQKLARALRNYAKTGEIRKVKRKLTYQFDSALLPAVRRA
# Sequence of HSF1 (Q00613 whole entry): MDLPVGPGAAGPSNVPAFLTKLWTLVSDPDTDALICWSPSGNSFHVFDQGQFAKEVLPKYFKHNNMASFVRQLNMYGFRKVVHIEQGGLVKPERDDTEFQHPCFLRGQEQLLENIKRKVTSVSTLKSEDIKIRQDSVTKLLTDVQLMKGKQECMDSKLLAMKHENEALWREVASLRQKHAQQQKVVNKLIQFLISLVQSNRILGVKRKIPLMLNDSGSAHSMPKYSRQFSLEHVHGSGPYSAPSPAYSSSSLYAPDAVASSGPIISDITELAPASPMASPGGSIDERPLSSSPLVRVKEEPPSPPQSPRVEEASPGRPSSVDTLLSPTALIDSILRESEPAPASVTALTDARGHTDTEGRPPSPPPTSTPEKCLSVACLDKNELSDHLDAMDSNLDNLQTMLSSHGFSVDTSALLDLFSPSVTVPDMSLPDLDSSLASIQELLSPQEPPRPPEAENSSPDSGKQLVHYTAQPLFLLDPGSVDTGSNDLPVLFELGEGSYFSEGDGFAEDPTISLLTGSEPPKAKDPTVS
# Sequence of ETV5 (P41161 whole entry): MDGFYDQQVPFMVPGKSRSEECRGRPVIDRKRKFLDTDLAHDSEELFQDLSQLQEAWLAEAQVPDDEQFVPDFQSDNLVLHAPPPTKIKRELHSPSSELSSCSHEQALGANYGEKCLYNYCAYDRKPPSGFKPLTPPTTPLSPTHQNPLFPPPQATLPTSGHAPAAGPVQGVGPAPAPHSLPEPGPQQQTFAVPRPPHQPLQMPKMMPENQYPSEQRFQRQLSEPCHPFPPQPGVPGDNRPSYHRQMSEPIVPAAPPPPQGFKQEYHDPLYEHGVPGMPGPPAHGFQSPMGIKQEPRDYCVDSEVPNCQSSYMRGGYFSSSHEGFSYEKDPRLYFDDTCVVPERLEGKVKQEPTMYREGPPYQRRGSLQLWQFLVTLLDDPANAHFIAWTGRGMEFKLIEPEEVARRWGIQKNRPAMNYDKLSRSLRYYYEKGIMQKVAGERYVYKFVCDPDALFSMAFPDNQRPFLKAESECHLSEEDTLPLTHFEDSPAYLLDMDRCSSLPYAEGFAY
sequence,measurement,setting,value
GCACGA,binding signal,FLI1,"1.14 fold enrichment (6-mer frequency, TF over GST control)"
same,binding signal,ELK1,"1.02 fold enrichment (6-mer frequency, TF over GST control)"
same,binding signal,GABPA,"1.23 fold enrichment (6-mer frequency, TF over GST control)"
same,binding signal,ERG,"1.02 fold enrichment (6-mer frequency, TF over GST control)"
same,binding signal,ELF1,"1.05 fold enrichment (6-mer frequency, TF over GST control)"
same,binding signal,EHF,"1.09 fold enrichment (6-mer frequency, TF over GST control)"
same,binding signal,SPIB,"1.08 fold enrichment (6-mer frequency, TF over GST control)"
same,binding signal,ELK3,"1 fold enrichment (6-mer frequency, TF over GST control)"
same,binding signal,FEV,"1.09 fold enrichment (6-mer frequency, TF over GST control)"
same,binding signal,ETV5,"1.15 fold enrichment (6-mer frequency, TF over GST control)"
same,binding signal,HSF1,"1.04 fold enrichment (6-mer frequency, TF over GST control)"
same,binding signal,SPIC,"1.18 fold enrichment (6-mer frequency, TF over GST control)"
same,binding signal,ELF4,"1.1 fold enrichment (6-mer frequency, TF over GST control)"
same,binding signal,ELK4,"1.13 fold enrichment (6-mer frequency, TF over GST control)"
same,binding signal,ETV2,"1.31 fold enrichment (6-mer frequency, TF over GST control)"
same,binding signal,ELF3,"1.16 fold enrichment (6-mer frequency, TF over GST control)"
same,binding signal,ETV1,"1.05 fold enrichment (6-mer frequency, TF over GST control)"
